# Measurements as given in PubChem BioAssay (NCI).
# This is part of a sample that, as a whole, favours compounds with a hit. Of some 83,000 tested, about 20% had one in any assay.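 For each line, cells grew in 96-well plates with the test compound present at a single concentration for 48 hours.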 Unmarked numbers belong to inactive results. The source made the active and inactive calls. How the source made its calls: active means growth percent below 10; inactive means the rest.
# Columns and labels:
# Assay in all cases: NCI-60 one-dose screen, 48 h (100 = growth as untreated, 0 = no growth, -100 = all killed)
# Conditions in all cases: 10 µM unless noted
# BT-549 breast = tested on: BT-549 breast
# MDA-MB-435 melanoma = tested on: MDA-MB-435 melanoma
# SW-620 colon = tested on: SW-620 colon
# MCF7 breast = tested on: MCF7 breast
# HCT-116 colon = tested on: HCT-116 colon
# HCC-2998 colon = tested on: HCC-2998 colon
# KM12 colon = tested on: KM12 colon
Structure (SMILES),growth (BT-549 breast),growth (MDA-MB-435 melanoma),growth (SW-620 colon),growth (MCF7 breast),growth (HCT-116 colon),growth (HCC-2998 colon),growth (KM12 colon)
COc1ccc(-c2cn(-c3ccccc3)c(-c3ccccc3)n2)cc1OC,15%,35.7%,5.69% (active),19.1%,20.3%,58.8%,-3.88% (active)
Oc1ccc(-c2nn(-c3ccccc3)cc2-c2nc3ccccc3s2)cc1,103%,102%,99.6%,50.4%,88.8%,102%,82.8%
O=C(Nc1ccncc1)C(=O)c1cn(S(=O)(=O)c2cccc(F)c2)c2ccccc12,27.8%,-1.83% (active),21.7%,5.06% (active),19.5%,66.2%,27.6%
OCCOc1c(Cl)cc(Cl)cc1Cl,109%,103%,98.7%,89%,109%,110%,115%
CCOC(=O)c1cc(-c2cccnc2)nc2c(Cl)cc(Cl)cc12,109%,95%,103%,90.5%,56.4%,98.1%,102%
O=C(/C=C/c1ccc(O)c(O)c1)N1CCN(c2ccc(Cl)cc2)CC1,56.9%,67.9%,64%,74.9%,55.7%,82.9%,73.5%
COc1ccc2c(c1)[nH]c(=O)c1c3cc(OC)c(OC)cc3cn21,10.5%,-20.3% (active),31.7%,17.5%,-18.8% (active),25.8%,-33% (active)
COc1cc(/C=C/C(=O)Nc2cccnc2Nc2cc(OC)c(OC)c(OC)c2)cc(OC)c1OC,96.7%,96.6%,99.1%,87.9%,88.6%,97%,103%
Cc1nn(-c2ccc(Cl)cc2)c2nc3c(nc12)c(=O)oc1ccccc13,89.8%,106%,104%,99.1%,105%,98.2%,112%
Cc1ccc([N+](=O)[O-])cc1NC(=O)Nc1cccc(F)c1,92.7%,76.7%,99.7%,69.8%,44%,91.8%,80.9%
COc1cc2c(cc1OCCCOc1ccc(-c3cc4ccccc4c4ccccc34)cc1)N=C[C@@H]1CCCN1C2=O,-50.8% (active),-30.8% (active),-43.8% (active),-75.1% (active),-23.1% (active),2.28% (active),-20.4% (active)
COc1ccc2c(c1)C(=O)c1c-2c(=O)n(CCCCCCC(=O)NO)c2ccccc12,23.4%,-14.1% (active),-27.4% (active),5.92% (active),-55.8% (active),-39.6% (active),10.9%
COc1ccc(-n2nnc(C(=O)O)c2-c2cc(OC)c(OC)c(OC)c2)cc1,101%,121%,104%,102%,100%,99.1%,105%
O=C(Oc1ccc[nH]c1=O)c1cccc(Cl)c1,88.4%,108%,115%,93.9%,88.5%,106%,104%
O=C(COC(=O)[C@H](C[Se][Se]C[C@H](NC(=O)c1ccc(Br)cc1F)C(=O)OCC(=O)c1ccc(F)cc1)NC(=O)c1ccc(Br)cc1F)c1ccc(F)cc1,-93% (active),-42.1% (active),-95% (active),-58.4% (active),-72.4% (active),-68.9% (active),-99.1% (active)
CC(O)c1nc2c(c(=O)n(C)c(=O)n2C)n1C (configuration not stated),109%,111%,110%,102%,90.2%,103%,113%
CN(C)c1nc(N)nc(Cn2c(-c3nonc3N)nc3ccccc32)n1,91.8%,7.85% (active),52.4%,66.5%,71.5%,82.7%,55.4%
CSc1nc2c(c(=O)n1C)C(c1ccccc1)C1=C(N2)/C(=C/c2ccccc2)CCC1 (configuration not stated),37.9%,4.1% (active),47.1%,56.7%,39.5%,71.4%,71.4%

Structure (SMILES),growth (BT-549 breast),growth (MDA-MB-435 melanoma),growth (SW-620 colon),growth (MCF7 breast),growth (HCT-116 colon),growth (HCC-2998 colon),growth (KM12 colon)
Cc1cc2c(cc1[N+](=O)[O-])NC(CNC(C)C)CC2 (configuration not stated),102%,107%,111%,105%,96.2%,86.6%,107%
O=c1c(O)cccn1CCCNCCCN(CCCn1cccc(O)c1=O)CCCn1cccc(O)c1=O,113%,104%,99.1%,104%,108%,101%,106%
CSc1nc2c(c(=O)[nH]1)C(c1ccc(Cl)cc1)C1=C(N2)/C(=C/c2ccc(Cl)cc2)CNC1 (configuration not stated),24.8%,34.5%,-9.84% (active),13%,-69.5% (active),17.3%,-24% (active)
COC(=O)C[C@@H]1CC=CC(=O)/C1=C(O)/C=C/c1ccccc1,-36.3% (active),-32.1% (active),-81.7% (active),-3.08% (active),-92.2% (active),-95.1% (active),-76.3% (active)
Cn1c(=O)c2c(nc(Br)n2CCC(=O)Nc2ccc(F)cc2)n(C)c1=O,91.8%,108%,103%,100%,85.5%,103%,107%
Oc1[nH]c2ccccc2c1/C=c1/ccc2c(c1)N=C(c1cc(F)cc(F)c1)N=2,40.4%,25.2%,36.4%,25.1%,28.7%,81.1%,34%
COc1cc(NC(=O)c2cc3ccccc3cc2O)c(OC)cc1Cl,-24.3% (active),3.67% (active),17.5%,2.91% (active),-21.3% (active),-40.4% (active),5.63% (active)
COC(=O)CC1=C(C)/C(=C/c2[nH]c(-c3ccc[nH]3)cc2OC)N=C1C,22.3%,-4.71% (active),4.66% (active),-3.82% (active),-33.6% (active),11.3%,10.2%
C=Cc1nn2c(CCC(=O)c3nc4ccccc4[nH]3)nnc2s1,95.4%,100%,102%,93.8%,98.5%,98%,97.7%
CC(C)C/C(=N\NC(=O)c1ccncc1)c1cc(Cl)ccc1O,-1.24% (active),32.4%,31.1%,5.38% (active),0.442% (active),28.1%,25.8%
COc1ccccc1[C@H]1c2[nH]c3ccccc3c2C[C@H]2C(=O)N(CCCCCCC(=O)NO)CC(=O)N12,67.8%,45.4%,15.6%,37.7%,18.3%,38.9%,77.8%
COc1cccc(CCC2C(=O)CCCC2=O)c1,109%,119%,112%,108%,114%,115%,106%
O[C@@H]1Cc2ccc3ccccc3c2N[C@H](c2ccoc2)C1,106%,107%,112%,94.5%,105%,113%,106%
CN(C)c1ccc2[nH]c3c(C(N)=O)cc(=O)c(=O)c=3oc2c1,45.9%,-70.1% (active),33.8%,2.37% (active),-10.1% (active),97.7%,96.3%
C[C@]12CC[C@@H]3c4ccc(O)c([N+](=O)[O-])c4CC[C@H]3[C@@H]1CC[C@@H]2NS(=O)(=O)c1ccc(C(F)(F)F)cc1,30.9%,17.3%,34.2%,11.8%,15.5%,53.8%,19.9%
CCC1=C(c2ccc(OC)cc2)C(C)(C)Oc2c1ccc(O)c2CN1CCCC1,40.9%,2.88% (active),3.45% (active),-73.1% (active),-21.4% (active),-89.7% (active),-9.53% (active)
CCc1ccc(CCN2C(=O)c3ccccc3C2=O)nc1,116%,98.9%,107%,89.5%,109%,112%,103%
C/C(=C\CCc1ccoc1)CC/C=C(\C)CCCN1CCC(CO)CC1,54.2%,44.2%,18.2%,28.9%,31%,46.5%,44.6%
